The assay addresses furin, P09958. Description: furin cleavage Z-score vs untreated control; higher = more cleavage, active = 3.5 or more, inactive = 1 or less, 8 variable residues between constant flanks. The procedure, abridged: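 The cleavage Z-score was derived for purified furin acting on 8-mer peptides held on magnetic beads and fused to a cDNA oligonucleotide. Digests lasted 7.5, 15 or 30 min at 1:10 enzyme:substrate in 50 mM HEPES pH 7.5 with CaCl2 and NaCl. Sequencing counts of released DNA, log-transformed against furin-free reactions, were lowess-adjusted and scaled by median absolute deviation.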

The other results are listed elsewhere or left out. The hit rate among all sequences tested is not known here.

Chain of furin, P09958 (P09958 whole entry, the tested form may be a part): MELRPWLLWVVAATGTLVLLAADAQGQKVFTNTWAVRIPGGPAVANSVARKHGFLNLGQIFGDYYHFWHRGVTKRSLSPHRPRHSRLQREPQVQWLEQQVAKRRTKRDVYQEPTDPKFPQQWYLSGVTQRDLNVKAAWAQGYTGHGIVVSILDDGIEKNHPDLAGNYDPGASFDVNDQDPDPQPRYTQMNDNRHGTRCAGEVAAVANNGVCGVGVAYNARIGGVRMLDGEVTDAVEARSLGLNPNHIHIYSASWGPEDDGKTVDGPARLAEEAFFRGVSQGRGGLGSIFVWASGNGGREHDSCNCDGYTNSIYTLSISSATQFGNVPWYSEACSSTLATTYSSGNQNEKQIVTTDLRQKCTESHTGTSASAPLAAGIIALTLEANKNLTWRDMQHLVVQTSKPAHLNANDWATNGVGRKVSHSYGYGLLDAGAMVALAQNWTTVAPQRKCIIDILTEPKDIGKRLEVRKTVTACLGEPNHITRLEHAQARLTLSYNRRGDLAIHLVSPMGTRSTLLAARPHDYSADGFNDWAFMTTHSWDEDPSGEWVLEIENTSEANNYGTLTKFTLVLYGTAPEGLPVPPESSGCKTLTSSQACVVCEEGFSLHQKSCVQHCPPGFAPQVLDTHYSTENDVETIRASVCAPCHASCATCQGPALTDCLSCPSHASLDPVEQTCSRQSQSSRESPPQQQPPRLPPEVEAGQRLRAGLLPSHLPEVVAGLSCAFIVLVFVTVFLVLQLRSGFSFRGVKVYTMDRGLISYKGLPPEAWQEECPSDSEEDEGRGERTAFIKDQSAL

Regarding CAEVPCHRPHAGNASASA [HC2415], the “furin cleavage Z-score” value is 0.403 (inactive) (7.5 min), -0.336 (inactive) (15 min) and 0.894 (inactive) (30 min).

Consider CAADAILHTPAGNASASA [HC269], for which the “furin cleavage Z-score” value reads like this: (7.5 min) 0.255 (inactive); (15 min) -1.84 (inactive); (30 min) -0.719 (inactive).

On to CAIEPRSFSQAGNASASA [TR3], for which the “furin cleavage Z-score” value reads like this: (7.5 min) -0.606 (inactive); (15 min) -1.14 (inactive); (30 min) -0.409 (inactive).

For the sequence CATTPKSGSWAGNASASA [HC51], the “furin cleavage Z-score” value is -0.56 (inactive) (7.5 min), -0.574 (inactive) (15 min) and -0.879 (inactive) (30 min).

For CARPRRSIVFAGNASASA [FS-3229], the “furin cleavage Z-score” value reads like this: (7.5 min) 4.51 (active); (15 min) 5.67 (active); (30 min) 7.41 (active).

For CAKPARLIVFAGNASASA [HC1448], the “furin cleavage Z-score” value reads like this: (7.5 min) 0.00411 (inactive); (15 min) -1.12 (inactive); (30 min) -1.48 (inactive).

Regarding CARPRRYLYQAGNASASA [FS-2285], the “furin cleavage Z-score” value is 3.25 (7.5 min), 3.5 (15 min) and 5.12 (active) (30 min).

On to CASRPCSAHLAGNASASA [HC2493], for which the “furin cleavage Z-score” value reads like this: (7.5 min) 0.596 (inactive); (15 min) 1.57; (30 min) 0.79 (inactive).

In the case of CARSFRTASVAGNASASA [FS-3078], the “furin cleavage Z-score” value was 0.727 (inactive) (7.5 min), 0.141 (inactive) (15 min) and 1.09 (30 min).

On to CALRKRSSSTAGNASASA [FS-3179], for which the “furin cleavage Z-score” value is, setting by setting: (7.5 min) 0.00727 (inactive); (15 min) 0.0326 (inactive); (30 min) -0.921 (inactive).

As to CARRNRSTSTAGNASASA [FS-2072], the “furin cleavage Z-score” value is, setting by setting: (7.5 min) 4.22 (active); (15 min) 6.96 (active); (30 min) 4.29 (active).

On to CARRRRSSSTAGNASASA [FS-3068], for which the “furin cleavage Z-score” value reads like this: (7.5 min) 8.2 (active); (15 min) 7.85 (active); (30 min) 5.87 (active).

With CARRSRAASVAGNASASA [FS-1839], the “furin cleavage Z-score” value was 1.46 (7.5 min), 1.72 (15 min) and 3.72 (active) (30 min).

For CARRDRSTSIAGNASASA [FS-3203], the “furin cleavage Z-score” value runs as follows: (7.5 min) -0.171 (inactive); (15 min) 0.756 (inactive); (30 min) 1.79.

Consider CARRRRSSSVAGNASASA [FS-2299], for which the “furin cleavage Z-score” value was 3.15 (7.5 min), 3.17 (15 min) and 3.52 (active) (30 min).

Consider CADDEVVTSTAGNASASA [HC2291], for which the “furin cleavage Z-score” value reads like this: (7.5 min) 0.608 (inactive); (15 min) 0.354 (inactive); (30 min) -0.134 (inactive).

Consider CAMEECDQHLAGNASASA [HC32], for which the “furin cleavage Z-score” value is, setting by setting: (7.5 min) -1.25 (inactive); (15 min) -0.295 (inactive); (30 min) 0.17 (inactive).

With CAGKAIPLEVAGNASASA [HC849], the “furin cleavage Z-score” value (7.5 min) was -0.874 (inactive), the “furin cleavage Z-score” value (15 min) is -0.849 (inactive) and the “furin cleavage Z-score” value (30 min) was -0.983 (inactive).

In the case of CAEVVGSTWVAGNASASA [HC122], the “furin cleavage Z-score” value (7.5 min) was -0.227 (inactive), the “furin cleavage Z-score” value (15 min) is 0.0769 (inactive) and the “furin cleavage Z-score” value (30 min) is 0.871 (inactive).

As for CASTDCSAHLAGNASASA [HC2511], the “furin cleavage Z-score” value is, setting by setting: (7.5 min) -0.745 (inactive); (15 min) -1.14 (inactive); (30 min) 1.19.

In the case of CAPHRRRRRGAGNASASA [FS-555], the “furin cleavage Z-score” value runs as follows: (7.5 min) 5.9 (active); (15 min) 4.87 (active); (30 min) 5.4 (active).

In the case of CAVIPVRRRGAGNASASA [HC730], the “furin cleavage Z-score” value was -0.464 (inactive) (7.5 min), 0.132 (inactive) (15 min) and -0.326 (inactive) (30 min).

Take CAAPARERRGAGNASASA [FS-6]: the “furin cleavage Z-score” value is 7.34 (active) (7.5 min), 8.29 (active) (15 min) and 7.48 (active) (30 min).

CALFRRRRRGAGNASASA [FS-606]: the “furin cleavage Z-score” value is 5.12 (active) (7.5 min), 5.02 (active) (15 min) and 5.06 (active) (30 min).

With CAAPKRRRRGAGNASASA [FS-323], the “furin cleavage Z-score” value by setting is: (7.5 min) 4.98 (active); (15 min) 4.92 (active); (30 min) 3.74 (active).

Consider CAPGHLRRRGAGNASASA [FS-1046], for which the “furin cleavage Z-score” value is, setting by setting: (7.5 min) -0.0765 (inactive); (15 min) 0.0326 (inactive); (30 min) 0.261 (inactive).

Regarding CATPPRERRGAGNASASA [FS-1095], the “furin cleavage Z-score” value runs as follows: (7.5 min) -0.768 (inactive); (15 min) -0.415 (inactive); (30 min) -0.163 (inactive).

In the case of CAHGLVSFLVAGNASASA [HC542], the “furin cleavage Z-score” value runs as follows: (7.5 min) 0.693 (inactive); (15 min) -0.401 (inactive); (30 min) 0.576 (inactive).

As to CAVDYPYRLWAGNASASA [HC465], the “furin cleavage Z-score” value reads like this: (7.5 min) 0.139 (inactive); (15 min) 0.651 (inactive); (30 min) 1.32.

Consider CATGPCSGSWAGNASASA [HC1856], for which the “furin cleavage Z-score” value (7.5 min) was -0.371 (inactive), the “furin cleavage Z-score” value (15 min) was -0.739 (inactive) and the “furin cleavage Z-score” value (30 min) is -1.48 (inactive).

CARLKKFQEAAGNASASA [FS-2987]: the “furin cleavage Z-score” value is, setting by setting: (7.5 min) -0.948 (inactive); (15 min) -1.1 (inactive); (30 min) -1.63 (inactive).

Consider CAGENLYFQSAGNASASA [TV1], for which the “furin cleavage Z-score” value runs as follows: (7.5 min) -1.03 (inactive); (15 min) -1.63 (inactive); (30 min) -0.511 (inactive).

With CAPINAYTTGAGNASASA [HC1191], the “furin cleavage Z-score” value is, setting by setting: (7.5 min) 0.157 (inactive); (15 min) 0.17 (inactive); (30 min) 0.965 (inactive).

With CAAERRRRRGAGNASASA [FS-2], the “furin cleavage Z-score” value runs as follows: (7.5 min) 4.28 (active); (15 min) 3.26; (30 min) 2.64.

For CAAERRHYRPAGNASASA [FS-969], the “furin cleavage Z-score” value by setting is: (7.5 min) 0.389 (inactive); (15 min) 0.437 (inactive); (30 min) 0.0544 (inactive).

For CACHRRMRRGAGNASASA [FS-404], the “furin cleavage Z-score” value is 10.7 (active) (7.5 min), 8.52 (active) (15 min) and 8.21 (active) (30 min).

Regarding CAAESRACRGAGNASASA [FS-742], the “furin cleavage Z-score” value (7.5 min) is -0.725 (inactive), the “furin cleavage Z-score” value (15 min) is -0.739 (inactive) and the “furin cleavage Z-score” value (30 min) was -0.66 (inactive).

As for CADEVDNKVKAGNASASA [CS4], the “furin cleavage Z-score” value was -0.725 (inactive) (7.5 min), -1.22 (inactive) (15 min) and -1.28 (inactive) (30 min).

With CAPGAATAFVAGNASASA [HC1072], the “furin cleavage Z-score” value is 0.989 (inactive) (7.5 min), 1.72 (15 min) and 0.199 (inactive) (30 min).

For the sequence CASVAATLGFAGNASASA [HC789], the “furin cleavage Z-score” value (7.5 min) is 1.93, the “furin cleavage Z-score” value (15 min) is 0.468 (inactive) and the “furin cleavage Z-score” value (30 min) was 0.352 (inactive).

For CARSADGRRFAGNASASA [FS-1654], the “furin cleavage Z-score” value is -0.463 (inactive) (7.5 min), -0.885 (inactive) (15 min) and -0.419 (inactive) (30 min).

Regarding CAILTRRRRFAGNASASA [FS-1347], the “furin cleavage Z-score” value runs as follows: (7.5 min) 8.01 (active); (15 min) 8.67 (active); (30 min) 7.5 (active).

Turning to CAGLRRRRRFAGNASASA [FS-531], the “furin cleavage Z-score” value runs as follows: (7.5 min) 7.13 (active); (15 min) 8.7 (active); (30 min) 7.24 (active).

For CATQVRRRRFAGNASASA [FS-1497], the “furin cleavage Z-score” value was 6.78 (active) (7.5 min), 10.5 (active) (15 min) and 7.46 (active) (30 min).

Turning to CAKDYRRIRFAGNASASA [FS-173], the “furin cleavage Z-score” value is, setting by setting: (7.5 min) 0.143 (inactive); (15 min) -0.374 (inactive); (30 min) 0.736 (inactive).

With CARVARRRRFAGNASASA [FS-1164], the “furin cleavage Z-score” value (7.5 min) was 8.04 (active), the “furin cleavage Z-score” value (15 min) was 10 (active) and the “furin cleavage Z-score” value (30 min) was 7.4 (active).

(Values after the supplement of paper PMC3545927.)
